Source: PubChem BioAssay (National Center for Advancing Translational Sciences (NCATS))
Many of the other results were omitted from the sample, so hits are more common in it than they were.
Luciferase inh – blocks Photinus pyralis firefly luciferase activity; actives 2.2% (n = 72,000); AID 411; P08659; purified firefly luciferase, luminescence, 8 min; Potency, µM (titrated, usually from 57.1 µM), for inactives: at the highest dose activity change, negative = inhibition, hits mostly inhibitors; note: potency is the fitted concentration of half-maximal effect; % is set by controls: 0 for no effect and ±100 for the full control effect; nearly all actives have a fitted effect of over 40% in size
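Substrate buffer containing 10 uM ATP (pH 7.2 imidazole, Mg2+, KCl, detergent, BSA) is dispensed, compound pinned in, then luciferase/luciferin detector mix added. After 8 min at ambient temperature, light output is measured.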
p53ts 39C tox – kills p53ts cells at the nonpermissive temperature. AID 902. actives 1.5% (n = 130,000). Potency, µM (titrated, usually from 46.1 µM), for the others: top-dose activity change, negative = cell killing, usual class: cytotoxic. H1299-p53A138V viability at 39C, ATP luminescence, 24 h; note: potency is the fitted concentration of half-maximal effect; % is set by controls: 0 for no effect and ±100 for the full control effect; nearly all actives have a fitted effect of over 55% in size
IMPase inh – IMPase inhibition in cells | CHO-M1 cells, IP1 accumulation, HTRF TR-FRET ratio | 120,000 tested, under 10 active | inhibition (IP1 accumulation), % at 46.1 µM | P97697; active = well fitted curve in the direction sought with a large enough effect in the signal ratio, not every such curve was filed as active; inconclusive = small, poorly fitted or top-dose-only effect, or a change in a side signal; inactive = no such curve, though single readings can be large or run the other way; the % refers to the signal ratio;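 note: cells stimulated with carbachol in lithium chloride buffer; plate controls were DMSO basal wells for no effect and reference inhibitor wells for full effect; higher means more IMPase inhibition seen as more IP1 and lower FRET ratio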
Target sequence (P97697 whole entry, looked up): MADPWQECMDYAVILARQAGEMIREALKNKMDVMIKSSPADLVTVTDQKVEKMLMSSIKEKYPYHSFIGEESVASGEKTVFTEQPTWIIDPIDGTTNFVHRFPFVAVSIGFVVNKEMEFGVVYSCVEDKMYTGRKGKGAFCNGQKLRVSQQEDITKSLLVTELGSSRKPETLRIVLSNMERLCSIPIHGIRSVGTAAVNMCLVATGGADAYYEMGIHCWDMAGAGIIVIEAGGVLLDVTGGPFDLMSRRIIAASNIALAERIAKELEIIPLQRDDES
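Cellular IMPase inhibition is scored as a rise in cytosolic IP1, detected by competitive TR-FRET between d2-labelled IP1 and a europium anti-IP1 antibody. M1-expressing CHO cells were stimulated with carbachol for 30 min at 37C, with lithium (50 mM LiCl) present in the buffer.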
Hsp90 Hop PPI – changes Hsp90-Hop TPR2A binding signal, up or down; Potency, µM (titrated, usually from 57 µM), for the others: top-dose activity change, negative = inhibition; AlphaScreen TPR2A-His6 binding biotin-Hsp90 C-terminal peptide; actives 0.44% (n = 71,000); active = well fitted curve in either direction with a large enough effect; inconclusive = small, poorly fitted or top-dose-only effect, or another doubt; note: potency is the fitted concentration of half-maximal effect; % is set by controls: 0 for no effect and ±100 for the full control effect
p53ts 32C kill – cytotoxicity in p53ts cells at permissive temperature. H1299-p53A138V at 32C, ATP luminescence viability, 24 h. Potency, µM (top dose mostly 46.1 µM), without a hit: top-dose activity change, negative = cytotoxicity, most hits filed as cytotoxic. actives 0.93% (n = 130,000). AID 924;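 note: potency is the fitted concentration of half-maximal effect; 0% = DMSO and -100% = full killing by reference compound; nearly all actives have a fitted effect of over 55% in size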
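ATP-content luminescence (ATPlite) read-out after 24 h compound exposure at 32C in H1299-p53A138V cells (600/well). Tested up to 46 uM. Normalized to DMSO (0%) and 100 uM tamoxifen (100% killing); Hill-fit AC50.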
IkB signaling – IkB pathway inhibition in ABC-DLBCL cells. Potency, µM (top dose mostly 57.1 µM), inactives show top-dose IkBa stabilization activation. actives 0.04% (n = 110,000). ABC-DLBCL IkBa-CBG/CBR dual luciferase ratio, 4 h; response scale: scaled: untreated 0%, proteasome inhibitor 100%; active = well fitted curve in the direction sought with a large enough effect in the signal ratio, not every such curve was filed as active; inconclusive = small, poorly fitted or top-dose-only effect, or a change in a side signal; the % refers to the signal ratio;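 note: potency is the fitted concentration of half-maximal effect; the direction sought is a rising ratio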
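Curves were fitted separately to fusion (green), unfused (red) and ratio luminescence, then classed by r2, magnitude and activity. Cells: OCI-Ly3, 4 h compound plus doxycycline at 37C; 10 uM MG-132 defined full response.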
Active calls of the source: *; ! = a repeat was not active; [ ] = another dose, or the depositor's remark. Unless noted, calls come from the whole dose curve; as a rule, active = well fitted curve in the direction sought with a large enough effect; inconclusive = small, poorly fitted or top-dose-only effect, or another doubt; inactive = no such curve, though single readings can be large; an effect the other way counts as inactive or inconclusive.

What do the screens show for `COc1ccccc1Nc1nc2ccccc2[nH]1`?
Luciferase inh: 13µM*; p53ts 39C tox: inconclusive; IMPase inh: 9; Hsp90 Hop PPI: -4%; p53ts 32C kill: inconclusive; IkB signaling: 9%

How did Cc1ccc(-n2c(C)cc(C(=O)CSc3nncs3)c2C)cc1 do in these assays?
Luciferase inh: 25µM*; p53ts 39C tox: inconclusive; IMPase inh: 11; Hsp90 Hop PPI: -7%; p53ts 32C kill: 13µM*; IkB signaling: inconclusive

Results for CCC[C@@H]1O[C@@H]2C[C@@H]3[C@@H]4CCC5=CC(=O)C=C[C@@]5(C)[C@H]4[C@H](O)C[C@@]3(C)[C@@]2(C(=O)CO)O1 ?
Luciferase inh: -4%; Hsp90 Hop PPI: -2%; IkB signaling: inconclusive

How did CC(C)(C)c1ccc(S(=O)(=O)/C=C\C#N)cc1 do in these assays?
Luciferase inh: -28%; p53ts 39C tox: 20µM*; IMPase inh: 20; Hsp90 Hop PPI: 4%; p53ts 32C kill: 16µM*; IkB signaling: inconclusive

What do the screens show for `Cc1ccc(N2C(=O)c3n[nH]c(C)c3C2c2ccco2)cc1` (stereo not given)?
Luciferase inh: 16µM*; p53ts 39C tox: inconclusive; IMPase inh: -8; Hsp90 Hop PPI: -2%; p53ts 32C kill: inconclusive; IkB signaling: 2%

Results for CN(C)c1ccc(CN(Cc2ccco2)C(=O)COc2ccc(F)cc2)cc1 ?
p53ts 39C tox: -24%; p53ts 32C kill: 14%; IkB signaling: inconclusive

What do the screens show for `Cc1ccc(O)c(NC(=O)c2noc3c2CCCCC3)c1`?
p53ts 39C tox: inconclusive; p53ts 32C kill: 13µM*; IkB signaling: 9%

Results for Cc1cc(C(=O)Nc2cccc(O)c2)c(C)o1 ?
Luciferase inh: -4%; p53ts 39C tox: -13%; IMPase inh: 1; Hsp90 Hop PPI: -9%; p53ts 32C kill: -12%; IkB signaling: 15%

What do the screens show for `O=c1cc(-c2ccccc2)oc2cc(O)c(O)c(O)c12`?
Luciferase inh: 1%; p53ts 39C tox: 0.63µM*; IMPase inh: 7; Hsp90 Hop PPI: inconclusive; p53ts 32C kill: inconclusive; IkB signaling: 1%

How did CCc1ccccc1Nc1nn2c(=O)c3ccc(C(=O)NCc4ccc(C)cc4)cc3nc2s1 do in these assays?
p53ts 39C tox: -5%; p53ts 32C kill: inconclusive; IkB signaling: inconclusive

How did O[C@@H](C1=C/C(=C\c2ccncc2)c2ccccc21)c1ccncc1 do in these assays?
Luciferase inh: 1%[11.4 µM]; p53ts 39C tox: -18%[9.22 µM]; Hsp90 Hop PPI: -5%[11 µM]; p53ts 32C kill: -8%[9.22 µM]; IkB signaling: inconclusive

How did Cc1c(C(=O)NCC2CCCO2)oc2ccc3c(c12)C(=O)CC(C)(C)O3 (stereo not given) do in these assays?
p53ts 39C tox: inconclusive; IMPase inh: 0; p53ts 32C kill: 13µM*

What do the screens show for `CCOc1ccc(NC(=O)CC2C(=O)N(c3ccc(Cl)cc3)C(=O)N2Cc2cccs2)cc1` (stereo not given)?
p53ts 39C tox: -19%; p53ts 32C kill: -1%; IkB signaling: 2%

What do the screens show for `CCOCCOC(=O)COc1ccc(N2C(=O)c3ccccc3C2=O)cc1`?
Luciferase inh: 16µM*; p53ts 39C tox: 8%; IMPase inh: -2; Hsp90 Hop PPI: -5%[11 µM]; p53ts 32C kill: -7%; IkB signaling: 3%

Results for COc1ccc(C(=O)Nc2ccc(N3CCCC3)cc2)cc1 ?
IMPase inh: 10

What do the screens show for `CCOC(=O)c1cnc2c(-c3ccccc3)cnn2c1N`?
Luciferase inh: 2.5µM*; p53ts 39C tox: 7.9µM*; IMPase inh: -1; Hsp90 Hop PPI: 6%; p53ts 32C kill: 10µM*; IkB signaling: inconclusive

What do the screens show for `O=C(Cn1c(=O)c2ccccc2n(CC(=O)Nc2ccc(F)cc2)c1=O)NCCc1ccccc1`?
p53ts 39C tox: -2%; IMPase inh: 3; p53ts 32C kill: 2%; IkB signaling: inconclusive

Results for COc1cc2cc(C(=O)Nc3ccccc3)c(N)nc2cc1OC ?
Luciferase inh: 10µM*; p53ts 39C tox: -10%; IMPase inh: inconclusive; Hsp90 Hop PPI: 20%; p53ts 32C kill: inconclusive; IkB signaling: inconclusive

How did c1cn2c(NC3CCCC3)c(-c3ccc(N4CCOCC4)cc3)nc2cn1 do in these assays?
Luciferase inh: 2.5µM*; p53ts 39C tox: 16µM*; IMPase inh: -11; Hsp90 Hop PPI: 7%; p53ts 32C kill: 10µM*; IkB signaling: 0%

How did COc1ccc(C2C3=C(N=C4SCC(=O)N42)c2ccccc2CC3)cc1OC (stereo not given) do in these assays?
Luciferase inh: -4%; p53ts 39C tox: 10%; IMPase inh: -1; Hsp90 Hop PPI: -16%; p53ts 32C kill: 19%; IkB signaling: -2%

Results for O=C(Nc1ccc(O)c(C(=O)O)c1)c1ccc2c(c1)C(=O)N(CC1CCCO1)C2=O (stereo not given) ?
Luciferase inh: 13µM*; p53ts 39C tox: 4%; IMPase inh: 2; Hsp90 Hop PPI: -2%; p53ts 32C kill: 1%; IkB signaling: 2%

How did CCN(CC)c1ccc(NC(=O)c2ccc(Br)o2)cc1 do in these assays?
Luciferase inh: 10µM*; p53ts 39C tox: inconclusive; IMPase inh: 12; Hsp90 Hop PPI: -29%[11 µM]; p53ts 32C kill: 13µM*; IkB signaling: 3%

Results for CCOC(=O)Nc1ccc(C(=O)Oc2ccccc2)c(O)c1 ?
Luciferase inh: -20%; p53ts 39C tox: -10%; IMPase inh: -2; Hsp90 Hop PPI: inconclusive; p53ts 32C kill: -21%; IkB signaling: 4%

What do the screens show for `CCCCn1c(NC(=O)c2ccccc2)c(C#N)c2nc3ccccc3nc21`?
Luciferase inh: -4%; p53ts 39C tox: 6.3µM*; IMPase inh: -1; Hsp90 Hop PPI: -23%; p53ts 32C kill: inconclusive; IkB signaling: inconclusive

How did O=C(c1ccco1)N1C(=O)c2cccc3cccc1c23 do in these assays?
Luciferase inh: 1%; p53ts 39C tox: -2%; IMPase inh: -1; Hsp90 Hop PPI: -1%; p53ts 32C kill: 2%; IkB signaling: -3%

How did COCCN1Cc2cccc(C(=O)Nc3ccc(C)c(C)c3)c2C1=O do in these assays?
Luciferase inh: 25µM*; p53ts 39C tox: -9%; IMPase inh: -5; Hsp90 Hop PPI: -1%; p53ts 32C kill: -10%; IkB signaling: 1%

How did Cc1ccc(Nc2nc(-c3c(C)nc4ncccn34)cs2)cc1 do in these assays?
IMPase inh: 1

How did Cc1c(N=C/C=C/c2ccccc2)c(=O)n(-c2ccccc2)n1C do in these assays?
Luciferase inh: -5%; p53ts 39C tox: -1%; IMPase inh: 31; Hsp90 Hop PPI: -4%; p53ts 32C kill: 6%; IkB signaling: 0%

How did COc1cccc(-c2nc(NC3CCNCC3)c3ccccc3n2)c1 do in these assays?
Luciferase inh: 0%[2.29 µM]; p53ts 39C tox: 16µM*; Hsp90 Hop PPI: 3%; p53ts 32C kill: inconclusive; IkB signaling: -2%[11.4 µM]

What do the screens show for `COc1cccc(OC)c1C(=O)Nc1ccc2c(c1)OCCO2`?
Luciferase inh: -5%; p53ts 39C tox: -5%; IMPase inh: -7; Hsp90 Hop PPI: -4%; p53ts 32C kill: -6%; IkB signaling: -2%

Results for O=C(Nc1nnc(/N=C/c2ccco2)s1)c1ccc(F)cc1 ?
Luciferase inh: inconclusive; p53ts 39C tox: 13µM*; IMPase inh: 5; Hsp90 Hop PPI: -1%; p53ts 32C kill: 10µM*; IkB signaling: 1%
